CHX counter – Cycloheximide Counterscreen for Small Molecule Inhibitors of Shiga Toxin | max response, % | hit rate 12% among 300,000 | AID 2314, 2010 | cell reporter, cycloheximide protein synthesis inhibition counterscreen; in the data active = max response mostly above about 13%, no sharp cut-off; inactive = mostly below about 14%; also: read at 38.3 µM for the half of the compounds with a filed dose; 0% is about no effect
Shiga toxin inh – A qHTS for Small Molecule Inhibitors of Shiga Toxin. Vero cells, Shiga toxin protein synthesis inhibition reporter. hit rate 9.2% among 290,000. AID 2315, 2010. inhibition, % at 38.7 µM; in the data active = inhibition mostly above about 28%, no sharp cut-off; inactive = mostly below about 43%; also: 0% is about no effect
AMA1-RON2 inh – qHTS for Inhibitors of AMA1-RON; Towards Development of Antimalarial Drug Lead: Primary Screen; Plasmodium falciparum AMA1 (3D7) - RON2 peptide interaction; AlphaScreen AMA1-biotinylated RON2 peptide binding; Potency, µM (titrated, usually from 58.2 µM), without a hit: top-dose activity change, negative = inhibition, most hits filed as inhibitors; hit rate 0.2% among 360,000; AID 720542, 2013;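 also: potency is read from the fitted curve at half-maximal effect; 0% = vehicle wells and -100% = peptide control; nearly all actives have a fitted effect of over 45% in size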
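AMA1 (3D7) with his tag at 25 nM final met compounds first, then biotinylated RON2 peptide at 25 nM; detection used donor plus acceptor beads, 10 µg/mL apiece, read by AlphaScreen after 30 min at room temperature.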
SARS PLpro yeast – qHTS of Yeast-based Assay for SARS-CoV PLP. S. cerevisiae expressing SARS-CoV PLpro, growth rescue. Potency, µM (top dose mostly 32.9 µM), for inactives: at the top dose activity, positive = growth rescue, usual class: activators. hit rate 0.19% among 330,000; calls by dose curve; also: potency is read from the fitted curve at half-maximal effect; 0% is about no effect; nearly all actives have a fitted effect of over 55% in size
Pf growth 48h – Primary qHTS for delayed death inhibitors of the malarial parasite plastid, 48 hour incubation. P. falciparum luciferase growth in erythrocytes, 48 h. Potency, µM (doses to about 28.7 µM), for the others: at the top dose activity change, negative = inhibition, most hits filed as inhibitors. hit rate 5.9% among 310,000. AID 504832, 2011; also: potency is read from the fitted curve at half-maximal effect; % is scaled to controls: 0 for no effect and ±100 for the full control effect
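Luciferase-expressing P. falciparum in infected erythrocytes (2% hematocrit, 0.1% parasitemia final) in RPMI 1640/0.5% Albumax were exposed to compound for 48 hours at 37 C, 5% CO2; growth read as luminescence.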
Pf growth 96h – Primary qHTS for delayed death inhibitors of the malarial parasite plastid, 96 hour incubation; P. falciparum luciferase reporter growth, 96 h; Potency, µM (series often up to 28.7 µM), for the others: at the top dose activity change, negative = inhibition, hits mostly inhibitors; hit rate 6.9% among 320,000; AID 504834, 2011; also: potency is read from the fitted curve at half-maximal effect; % is scaled to controls: 0 for no effect and ±100 for the full control effect
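Readout is luminescence from an integrated firefly luciferase in P. falciparum. Red cells, 2% hematocrit and 0.05% parasitemia final, were cultured with compound through two parasite generations (96 hours) at 37 C, 5% CO2.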
Starred values were filed as active, the others as inactive; u = inconclusive; x = no result given; [ ] = remark or other dose. Sampled rows, rich in hits. Any-hit rate of the full collection: about 19%. Unless noted, calls follow the shape of the dose curve; as a rule, active = well fitted curve in the direction sought with a large enough effect; inconclusive = small, poorly fitted or top-dose-only effect, or another doubt; inactive = no such curve, though single readings can be large; an effect the other way counts as inactive or inconclusive.

SMILES	CHX counter	Shiga toxin inh	AMA1-RON2 inh	SARS PLpro yeast	Pf growth 48h	Pf growth 96h
Cc1ccnc2nc(NC(=O)c3ccco3)nn12	26*	48*	-5%	11%	78%	8%
CCc1ccc(NC(=O)CCCN2C(=O)C3CC=CCC3C2=O)cc1 (centres undefined)	72*	97*	-14%	32%	-7%	-3%
Cc1ccc(O)c(NC(=O)C2CC(c3c(F)cccc3Cl)=NO2)c1 (centres undefined)	12	28	-9%	0%	u	x
CN(C)S(=O)(=O)c1cccc(NC(=O)Cn2cc(C(F)(F)F)cc(Cl)c2=O)c1	7	71*	-2%	-5%	-9%	26%
N#Cc1c2n(c(=S)n(-c3ccc(OC(F)F)cc3)c1=O)CCCCC2	-5	20	12%	5%	-21%	u
CC(C)(C)c1ccc(C(=O)NCCOc2ccccc2)cc1	26*	33	-4%	12%	131%	9.3µM*
O=C(CN1CCSC1=O)Nc1ccc(N2CCOCC2)cc1	x	x	10%	2%	81%	46%
CC1=CC(=O)C=CC1=Nc1ccc(N(C)C)cc1	x	x	4µM*	x	x	x
CC1=C([N+](=O)[O-])C(c2cccc(Br)c2)C2=C(N1)c1ccccc1C2=O (centres undefined)	-2	28	-5%	-17%	4.7µM*	x
CN(C)/C=N/c1c(C(=O)NCc2ccccc2)nnn1Cc1ccccc1	3	-7	-7%	-5%	2.6µM*	8%
Cc1cccc(NC(=O)NCc2ccccn2)c1	27*	51*	30%	1%	u	52%
Cc1ccc(-c2nn(CCC(N)=O)c(=O)c3ccccc23)cc1	-3	-17	1%	0%	3%	u
O=C(c1ccco1)N1CCN(c2ccc(F)cc2)CC1	26	100*	3%	0%	33%	-8%
Cc1cc(C)cc(OCC(=O)Nc2cc(C)on2)c1	-2	-7	2%	2%	39%	276%
Cc1cccc(-c2nn(-c3ccccc3)cc2C(=O)NCC(c2cccs2)N2CCOCC2)c1 (centres undefined)	x	x	-19%	7%	13µM*	u
NC1=NS(=O)(=O)NC1c1ccc(F)cc1 (centres undefined)	-3	-2	-8%	2%	23%	-67%
COc1cc(OC)cc(C(=O)NCCNC(=O)c2ccccn2)c1	-6	-6	21%	1%	-5%	19%
O=C(c1cccc(Cl)c1)N1CCN(C2CCCCC2)CC1	-2	-11	-2%	5%	1%	34%
Cc1nn(C)cc1CN(C)C(=O)CCc1nnc(CCC2CCCCC2)o1	11*	64	3%	1%	-5%	0%
COc1ccc(S(=O)(=O)NC(=O)C2(C)CCN2C(=O)C(C)(C)c2ccccc2)cc1 (centres undefined)	x	x	0%	x	x	x
CC(C)Oc1ccc(S(=O)(=O)N2CCCCC2)cc1NC(=O)CN1CCCC1c1cccs1 (centres undefined)	x	x	0%	-5%	4.1µM*	4.1µM*
Cc1sc2nc(SCc3nc(-c4cccs4)no3)n(-c3ccccc3)c(=O)c2c1C	-2	-11	-3%	-12%	u	u
C=CCN1C(=O)c2ccccc2Sc2ccc(C(=O)N3CCC4(CC3)OCCO4)cc21	-2	-14	-8%	-2%	u	10µM*
O=C(NCc1nc2ccccc2[nH]1)C1=C[C@@H](C2CCCCC2)C[C@@H](OCc2ccc(CO)cc2)O1	11	46*	19%	1%	u	u
CCOC(=O)Cc1nnc(NC(=O)C23CC4CC(CC(C4)C2)C3)s1	11	13	14%	0%	13µM*	u
SMILES	CHX counter	Shiga toxin inh	AMA1-RON2 inh	SARS PLpro yeast	Pf growth 48h	Pf growth 96h
Cc1ccc(S(=O)(=O)N2CCCC(C(=O)NCc3ccco3)C2)cc1Cl (centres undefined)	-3	16	5%	4%	u	13µM*
COc1cc(OC)cc(-c2oc3cccnc3c2C#CCCO)c1	-3	1	18%	5%	14%	u
O=C(O)c1ccc(CS(=O)(=O)c2ccc(Br)cc2)cc1	-3	20	-1%	3%	2%	u
COc1ccc(C(C(=O)NCCC(C)C)N(CCN2CCOCC2)C(=O)Cn2nnc3ccccc32)c(OC)c1 (centres undefined)	-2	-11	15%	-1%	u	5.2µM*
O=C(NCCC1=CCCCC1)c1cc(S(=O)(=O)N2CCOCC2)c(Cl)cc1Cl	x	x	11%	-1%	u	17%
COc1ccc(CNC(=S)Nc2cccc(C)c2C)cc1	1	19	-8%	u	u	31%
CC(C)(C)c1ccc(S(=O)(=O)N2CCCC2C(=O)NC2=NCCS2)cc1 (centres undefined)	-2	-1	37%	-13%	u	u
COC(=O)[C@@H]1C[C@H]2CC[C@H](O)C[C@H]2N1Cc1ccccc1OC(=O)c1cccs1	-1	-6	5%	1%	9.3µM*	u
Cc1oc2c(CN3CCCC3)c(O)ccc2c(=O)c1-c1ccc(Cl)cc1	1	28	4%	2%	u	-2%
O=c1[nH]c2ccccc2n1Cc1ccc(F)cc1	-1	-6	3%	-3%	-5%	u
O=C(Nc1ccc(N2CCN(C(=O)c3ccccc3F)CC2)cc1)c1ncn[nH]1	-2	-4	48%	4%	-22%	8%
Oc1ccccc1C=NCCN=Cc1ccccc1O	1	28	122%	0%	8%	28%
CCOC(=O)c1sc2nc(N3CCOCC3)c3c(c2c1N)CC(C(C)C)OC3 (centres undefined)	-3	-6	1%	0%	10%	u
Cc1[nH]c2ccccc2c(=O)c1CN(C)Cc1ccccc1	27*	49	8%	3%	-7%	u
O=C(OCN1C(=O)c2ccccc2C1=O)c1cc(S(=O)(=O)N2CCOCC2)ccc1F	x	x	0%	-9%	20%	0%
O=C(O)COc1ccc(/C=N/NC(=O)COc2nsnc2N2CCOCC2)cc1	-1	-22	11%	0%	53%	-6%
Cc1c(C(=O)N(C)C2CCCCC2)sc2nc3ccc(N)cc3n12	31*	43*	x	x	x	x
O=C(O)c1cc(F)c(S(=O)(=O)N2CCN(S(=O)(=O)c3ccc4c(c3)OCCO4)CC2)cc1F	4	-5	x	x	x	x
CC1CN(S(=O)(=O)c2cc(C(=O)NCc3ccncc3)ccc2Cl)CC(C)O1 (centres undefined)	x	x	-6%	-4%	u	u

Compound activity (PubChem)
